# Reference: PubChem BioAssay (NCI)
# The panel holds about 83,000 compounds, 20% with a hit somewhere; the sample as a whole holds those more often.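 Plates (96-well) were seeded with cells, treated with compound at one concentration, and incubated for 48 hours before percent growth was determined.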 Values without a mark were called inactive. Calls of active or inactive are those of the source.
# Test system: HCT-116 colon
# Test: NCI-60 one-dose screen, 48 h (100 = growth as untreated, 0 = no growth, -100 = all killed)
# Details: 10 µM
# Description: Growth inhibition of the HCT-116 human tumor cell line is measured as a screen for anti-cancer activity. Cells are grown in 96 well plates and exposed to the test compound for 48 hours. Compounds are tested at a single concentration, which is 10^-5 M for most compounds. The reported endpoint is percent growth (GI% or GIPRCNT), where numbers from 0 - 100% represent growth inhibition, and numbers from -100% - 0 represent cell death. For example, a value of 40 represents 60% growth inhibition. A value of 0 means no net growth occurred over the course of the experiment. A value of -40 indicates 40% of cells at the beginning of the experiment died by the end of the experiment. A value of -100 means all cells are dead at the end of the experiment.
# NCI-60 Human Tumor Cell Lines Screen was performed using the standard one-dose NCI protocol, which is described in more detail at https://dtp.cancer.gov/discovery_development/nci-60/default.htm.
# Compounds with GIPRCNT values below 10 were considered active. Activity score was based on GIPRCNT using the following formula: […]
# Score is 0 for GIPRCNT values of 100 or above, 50 for GIPRCNT values of 0, and 100 for GIPRCNT values of -100.
row,Compound,growth
1,Cc1nc2cc(-n3c(-c4ccc(F)cc4)nc4ccccc4c3=O)ccc2n1Cc1ccccc1,-18.8% (active)
2,COc1cc(Cn2c(-c3ccccc3)cc3c2-c2oncc2CC3)cc(OC)c1,6.79% (active)
3,Cc1cc(C)c2c(Nc3ncnc4c3sc3nc(C)cc(C)c34)n[nH]c2n1,103%
4,CC(=O)OC1Oc2ccccc2-c2oc(=O)c(-c3cc(=O)oc4cc(O)ccc34)cc21 (stereo not given),87.3%
5,Cc1ccc([P+](Cc2ccccc2)(c2ccccc2)c2ccccc2)cc1,4.1% (active)
6,COc1ccc(/C=C2\CCC3C(CCCC34OCCO4)C2=O)cc1 (stereo not given),92.4%
7,Cc1nc(Nc2nc3ccccc3o2)nc(-c2cccc([N+](=O)[O-])c2)c1C(=O)Nc1ccc(F)c(Cl)c1,6.76% (active)
8,COc1ccc(C2C=C(c3ccc(Cl)cc3)N=C3SC=CN32)c(Br)c1 (stereo not given),54%
9,Cc1ccc2c(c1)-c1cc(C)nn1-c1ccc(C#N)cc1O2,27.6%
10,CCCCCCCCCCCCCCCCn1cc[n+](C)c1,-87.2% (active)
11,CC(=O)CS(C)(=O)=O,107%
12,CCCCCCCCCCCC(=O)NCCCN(C)C,67.6%
13,Cc1cn(C(=O)/C(Cl)=C(/Cl)C(=O)O)c2ccccc12,105%
14,Cc1nc(N)sc1Sc1nc2ccc(Cl)cc2c(=O)n1-c1ccc(Oc2ccccc2)cc1,33.3%
15,OC(CNC1CCCC1)Cn1c2ccccc2c2ccccc21 (stereo not given),-37.3% (active)
16,CC(C)c1[nH]nc2c(NCc3ccc(-c4ccccn4)cc3)nc(SCCN(C)C)nc12,9.24% (active)
17,CC[C@@]1(C(N)=O)CC2C=CC1C2 (stereo not given in full),104%
18,Cc1nnc2c3nnc(-c4ccc(Cl)cc4)n3c3ccccc3n12,101%
19,COc1ccc(N2CCN(c3nc(-c4ccccc4)c(C#N)c(=O)[nH]3)CC2)cc1,89.9%
20,COc1cc(Nc2ccnc(N3CCN(c4ccnc5cc(Cl)ccc45)CC3)n2)cc(OC)c1,5.15% (active)

row,Compound,growth
1,COc1cc(-c2nc3ccc(C)cc3[nH]2)ccc1OCC(=O)N=Nc1c(O)[nH]c2ccccc12,-82.7% (active)
2,COc1ccc(-c2nnc(COc3ccc(NC(=O)Nc4cccc(C(F)(F)F)c4)cc3F)o2)cc1,56.7%
3,COc1ccc(Cn2cc3c(c2-c2cc(OC)c(OC)c(OC)c2)CCc2cnoc2-3)cc1[N+](=O)[O-],19.4%
4,Cc1ccc(S(=O)(=O)Nc2cccc3[nH]c(C(F)(F)F)nc23)cc1,23.8%
5,O=S(=O)(NCl)c1ccccc1,101%
6,O=C1CC[C@@H](C(=O)N[C@H]2CSSC[C@@H](C(=O)N/C=C/c3ccc(O)cc3)NC(=O)[C@H](Cc3ccccc3)NC(=O)[C@@H]3CCCN3C(=O)[C@@H]3CCCN3C2=O)N1,99.7%
7,Cc1nc2sccn2c1-c1csc(Nc2cccc(Cl)c2C)n1,46.1%
8,Cc1cc(Nc2cccc(F)c2)nc(NCc2ccccc2)n1,15.8%
9,COc1ccc(-c2nc(-c3nc4ccc(OC)cc4[nH]3)c3ccccn23)cc1,66.4%
10,COc1cccc2c1C(=O)c1c(O)c3c(c(O)c1C2=O)C[C@@](O)(C(=O)COC(=O)c1cccnc1)C[C@@H]3OC1CC(N)C(O)C(C)O1 (stereo not given in full),6.26% (active)
11,CCc1ccc(Nc2cc(C)nc3nc(C)nn23)cc1,-90.7% (active)
12,COc1ccc(S(=O)(=O)Nc2ccc(OCc3nnc(-c4ccc(Cl)cc4)o3)c(F)c2)cc1,54.6%
13,CCOc1cc(Br)c(C(C)NC(=O)c2cccc(OC)c2)cc1OCC (stereo not given),56.2%
14,COc1ccc(-c2[nH]ncc2-c2cc(OC)c(OC)c(OC)c2)cc1,2.61% (active)
15,CCCc1c(C)nc2scc(-c3ccc(Cl)cc3)n2c1=O,99.1%
16,COc1ccc(CCc2nc3cc(-c4c(C)noc4C)ccc3n2CCN2CCOCC2)cc1,31.1%
17,CCC(OC(=O)CC(C)C)c1ccccc1 (stereo not given),107%
18,CC(=O)/C(=C\c1ccc(Cl)cc1)c1ccccc1,5.06% (active)
19,CCN(CC)CCn1c(=N)n(CC(O)c2ccc(Cl)c(Cl)c2)c2ccccc21 (stereo not given),77.7%
20,CN1CCN(c2nc(-c3cccnc3)nc3sc4c(c23)CCCCCC4)CC1,85.3%
